# Screens (PubChem BioAssay)
# Compounds with a hit are over-represented: about 2.7% of the library has one in this group of screens.
# gsp agonist: qHTS for Agonist of gsp, the Etiologic Mutation Responsible for Fibrous Dysplasia/McCune-Albright Syndrome: qHTS | gsp mutant cells, cAMP HTRF, 30 min | Potency, µM (titrated, usually from 76.9 µM), most hits filed as activators | 0.13% of 340,000 active; active = well fitted activation curve with a large enough effect; inconclusive = small, poorly fitted or top-dose-only effect, or another doubt; inactive = no such curve, though single readings can be large or run the other way; cell line not stated here;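 also: phosphodiesterase inhibitor Ro 20-1724 added with compounds to block cAMP breakdown; nearly all actives have a fitted effect of over 60% in size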
#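 Cells in DMEM/10% FBS with G418 were pretreated with compounds in DMSO plus […] (300 uM stock) for 30 min at 37C. cAMP was measured by HTRF (cAMP-d2 plus anti-cAMP antibody-K) after 30 min at room temperature.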
# ClpP mod: qHTS Assay for Activators of ClpP; ATP-dependent Clp protease proteolytic subunit (Bacillus subtilis (strain 168)), P80244; Potency, µM (series often up to 57.5 µM); purified B. subtilis ClpP, FRET peptide cleavage, 20 min; 1.9% of 340,000 active; AID 651965, 2013; active = well fitted falling curve with a large enough effect; inconclusive = small, poorly fitted or top-dose-only effect; inactive = no such curve, though single readings can be large or run the other way; also: the source files actives as falling curves though it sought activators and does not explain the sign; nearly all actives have a fitted effect of over 65% in size
# Target sequence (P80244 whole entry, looked up): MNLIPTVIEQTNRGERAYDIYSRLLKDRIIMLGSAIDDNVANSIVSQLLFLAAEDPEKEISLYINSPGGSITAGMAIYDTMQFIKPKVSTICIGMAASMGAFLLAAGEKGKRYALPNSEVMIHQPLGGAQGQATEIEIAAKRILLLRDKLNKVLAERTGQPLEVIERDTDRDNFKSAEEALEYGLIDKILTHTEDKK
#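 FRET quenching reversal measured ClpP activation: 10 microg/mL B. subtilis ClpP at pH 8 with the FRET-FV decapeptide, read at 430 nm after 320 nm excitation. The 20-min minus 0-min signal was scaled between DMSO/no-enzyme wells and ADEP (5.8 microM final).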
# gsp antagonist: qHTS for Antagonists of gsp, the Etiologic Mutation Responsible for Fibrous Dysplasia/McCune-Albright Syndrome: qHTS. gsp-mutant cells, cAMP HTRF, 30 min. Potency, µM (doses to about 76.9 µM), usual class: inhibitors. 0.4% of 340,000 active. AID 624288, 2012; calls by dose curve; cell line not stated here;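 also: intracellular cAMP measured with PDE inhibitor Ro 20-1724 present during compound exposure; nearly all actives have a fitted effect of over 65% in size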
#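 HTRF cAMP measurement after 30 min RT detection following 30 min, 37C compound treatment alongside […] (added as 300 uM solution) in G418-selected cells seeded at 2000/well and grown 16–24 h.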
# Akt phos inh: HTS Assay for Inhibitors of Akt Phophorylation: Primary Screen | Neuro2A IGF-stimulated pAkt S473 HTRF, 20 min; stronger effect = lower value | activity change, % for hits at 50 µM | 0.32% of 360,000 active; in the data active = activity change below about -80%; inconclusive = mostly about -51% to -80%
#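 Neuro2A cells in DMEM with 0.5% FBS, overnight at 37 deg C, given compound at single 50 µM final, then IGF (6 nM final) for 20 min at 37 deg C. Lysed; phospho-Akt Ser473 by HTRF after 24 h, 665/615 ratio.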
# RXFP1 agonist: qHTS Assay for Agonists of the Relaxin Receptor RXFP1; HEK293T-RXFP1 cAMP TR-FRET, 30 min; response scale: percent of porcine relaxin response, buffer zero; Potency, µM (titrated, usually from 57.5 µM), actives largely listed as activators; 0.3% of 370,000 active; AID 2676, 2010; active = well fitted activation curve with a large enough effect; inconclusive = small, poorly fitted or top-dose-only effect; also: nearly all actives have a fitted effect of over 60% in size
#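 cAMP rise read by TR-FRET after 30 min, 37C compound exposure (up to 58 uM) in RXFP1-transfected HEK293 cells with Ro 20174 present. EC50 from Hill-equation fits, with 29 nM porcine relaxin as 100% and buffer as basal.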
# RXFP1 antagonist: qHTS Assay for Antagonists of the Relaxin Receptor RXFP1 | activity change, negative = inhibition, % at 57.5 µM | Relaxin receptor 1 (Homo sapiens), Q9HBX9 | HEK293-RXFP1, relaxin-stimulated cAMP HTRF, 30 min; stronger effect = lower value | 0.59% of 350,000 active | AID 1259400, 2018;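 active = activity change of -60% or lower, but not beyond a set lower limit; inconclusive = change between -60% and -40%, or beyond the set limit; inactive = change above -40%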
# Hits are given with their value; n = inactive; u = inconclusive; x = no result given; [ ] = remark or other dose.
SMILES,gsp agonist,ClpP mod,gsp antagonist,Akt phos inh,RXFP1 agonist,RXFP1 antagonist
Cn1c(=O)c2c(ncn2CC(=O)Nc2nc3ccc(F)cc3s2)n(C)c1=O,u,n,n,-122%,n,n
COc1ccc(-c2cc(OC(=O)c3cccc(Cl)c3)c3c(C)oc(C)c3c(=O)c2)cc1OC,x,n,x,x,n,n
COc1cccc(-c2nnc(NC(=O)c3ccc(S(=O)(=O)N4CC(C)OC(C)C4)cc3)o2)c1 (stereo not given),n,n,35.5µM,n,n,n
Cc1ccc(C)c2[nH]c(=O)c(C(c3nnnn3CCc3ccccc3)N3CCOCC3)cc12 (stereo not given),n,28µM,n,x,n,n
COc1cc(/C=N/c2oc(-c3ccccc3)cc2C#N)ccc1O,n,3.5µM,n,n,n,n
O=C(O)CNC(=O)CNC(=O)CNC(=O)CSC(=O)c1ccccc1,x,x,x,x,x,n
CCOC(=O)N1CCN(C(=O)c2cc(COc3ccc(OC)cc3Cl)on2)CC1,n,n,35.5µM,n,n,n
O=C(NNc1ccccc1F)c1cccs1,x,n,x,x,x,x
C/C(=N/OC(=O)c1ccc(C)cc1)C(=O)c1ccc(Br)cc1,n,n,n,n,n,n
Cc1ccc(C)c(S(=O)(=O)Nc2ccccc2C(=O)Nc2cc(C)on2)c1,n,16µM,u,x,n,n
Cc1cc(NC(=O)c2ccccc2NS(=O)(=O)c2c(C)c(C)cc(C)c2C)no1,n,28µM,n,n,n,n
CCc1ccc(-c2nc(SCC(=O)NCCOC)c(-c3ccc(C)cc3)[nH]2)cc1,x,28.2µM,x,x,n,n
Cc1ccc(C2C3CN(C(C)C)CC=C3C(C#N)=C(N)C2(C#N)C#N)cc1 (stereo not given),n,20µM,u,n,n,n
COc1cc(C(=O)N2CCN(C3CCCCC3)CC2)cc(OC)c1OC,n,n,n,n,n,n
O=C(NCc1ccc(C(F)(F)F)cc1)c1ccc(-c2cccnc2)c2ccoc12,x,n,x,n,x,x
COc1ccc2oc(C(=O)OCC(=O)N(Cc3ccccc3)C(C)(C)C)c(C)c2c1,n,n,n,n,n,n
COc1ccccc1N1CCN(c2ccc3c(c2)S(=O)(=O)c2cccc(C(=O)NCc4cccc(F)c4)c2C3=O)CC1,n,n,x,n,x,n
O=S(=O)(c1ccc2ncccc2c1)N1CCN(c2nc(-c3cccs3)nc3ccccc23)CC1,x,32µM,x,x,x,x
CCCc1c(O)nc(SCC(=O)O)[nH]c1=O,n,n,n,n,n,n
CC1(C)CC(=O)c2cc(-c3nc(-c4ccc(Cl)cc4)cs3)c(=O)n(-c3ccc(F)cc3)c2C1,x,40µM,x,x,n,n
Cn1c2ccccc2n2c(=O)cc(-c3ccccc3)c(C#N)c12,n[15.4 µM],n,n,n,u,n
CN(C)S(=O)(=O)c1ccc2c(c1)/C(=C/c1cc3c([nH]1)CCCC3)C(=O)N2,x,n,10µM,n,n,x
Cc1cn([C@H]2C[C@H](F)[C@@H](CO)O2)c(=O)[nH]c1=O,x,x,x,x,x,n
CCC(=O)Nc1nnc(S(=O)(=O)N(C)Cc2ccc(Cl)cc2)s1,x,n,x,x,n,n
N#Cc1ccc(C(=O)N(Cc2ccco2)Cc2cccs2)cc1,x,n,x,x,x,x
SMILES,gsp agonist,ClpP mod,gsp antagonist,Akt phos inh,RXFP1 agonist,RXFP1 antagonist
CC(=O)c1ccc(Nc2nc(=O)c3cccnc3s2)cc1,10µM,n,n,n,u,n
Cc1c(Cl)cccc1-n1nc(C)c2c(C(=O)NCc3ccccc3)cc(C3CC3)nc21,x,13µM,x,x,n,n
CCc1ccc(N2CC(C(=O)OCC(=O)Nc3cc(C)on3)CC2=O)cc1 (stereo not given),n,n,n,-89%,n,n
CC1CCC2(CC1)NC(=O)N(CC(=O)c1ccc[nH]1)C2=O (stereo not given),n,28µM,n,n,n,n
O=C(NCc1ccc(Cl)cc1)C1CCN(S(=O)(=O)c2ccc(N3CCCC3=O)cc2)CC1,n,n,n,n,n,-65.7
COC[C@H]1CCCN1c1ccc2c(c1)O[C@@H](COCc1ccccc1)CN([C@H](C)c1ccccc1)S2(=O)=O,x,5.6µM,x,n,x,x
COCCNC(=O)c1cc(-c2ccccc2OC)on1,n,n,n,n,n,n
COc1cc2c(cc1NC(=O)COc1ccc(Br)cc1)oc1ccccc12,x,u,x,x,n,n
